SMILES strings stand for the structures. Results filed as inconclusive are left out. Activity calls are given as the source filed them. Rule for the calls, unless noted: active = hit-call score of the fitted dose curve at least 0.9, where 1 is the maximum; inconclusive = response in the unintended direction; inactive = score below 0.9.

The term AC50 denotes the concentration at which the activity in the assay is half-maximal.

Experiment [1] is described as follows: ATG_TAL_CIS: Attagene CIS-FACTORIAL HepG2 Assay for human TAL Basal Promoter (AID 2282966; active = hit-call score of the fitted dose curve at least 0.9, where 1 is the maximum; inactive = score below 0.9;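 note: background control endpoint measuring basal TAL promoter reporter mRNA not a specific factor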). As to conditions: HepG2 Attagene cis-factorial TAL promoter reporter; actives raise or lower the signal. The procedure, abridged: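 Steps: transfect HepG2 with multiple reporter transcription units; dose 24 h; isolate RNA, reverse-transcribe, PCR-amplify, label with 6-FAM, digest with HpaI; resolve by capillary electrophoresis. Bidirectional fitting against DMSO baseline.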

A short description of experiment [2]: ATG_TGFb_CIS: Attagene CIS-FACTORIAL HepG2 Assay for human Transforming Growth Factor (TGF) (AID 2282967; active = hit-call score of the fitted dose curve at least 0.9, where 1 is the maximum; inactive = score below 0.9). The following applies: HepG2 Attagene CIS TGFb reporter, mRNA transcription; actives raise or lower the signal. In short, it runs like this: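 Liver HepG2 line, cis-factorial reporter panel, 24 h dosing. Quantitation: RT-PCR products labeled with 6-FAM, cut with HpaI, resolved by capillary electrophoresis; DMSO-referenced bidirectional analysis.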

The nature of experiment [3]: ATG_VDRE_CIS: Attagene CIS-FACTORIAL HepG2 Assay for human Vitamin D Receptor Element (VDRE) (AID 2282968; active = hit-call score of the fitted dose curve at least 0.9, where 1 is the maximum; inactive = score below 0.9). The following applies: HepG2 VDRE cis-reporter transcription, actives raise or lower the signal. The procedure, abridged: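 Cell-based multiplexed reporter format in human liver HepG2 cells, 24 h post-dose. Fluorescence from capillary electrophoresis of reporter cDNA gives the signal, with DMSO as negative control and baseline.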

Experiment [4] concerns the target Steroid hormone receptor ERR1 (Homo sapiens) (UniProt P11474). Put plainly: ATG_ERRa_TRANS: Attagene TRANS-FACTORIAL HepG2 Assay for human Estrogen-Related Receptor alpha (ERRa) (AID 2282971). As to conditions: HepG2 Attagene TRANS reporter, ERRa transactivation. The procedure, abridged:
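Signal gain relative to DMSO for an ERRa-Gal4 chimeric receptor, read as reporter mRNA by RT-PCR/capillary electrophoresis. Human HepG2 liver cells, transient multiplex reporter transfection, 24 h chemical exposure.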

For experiment [5], the target named is X-box-binding protein 1 (Homo sapiens) (UniProt P17861). Put plainly: ATG_Xbp1_CIS: Attagene CIS-FACTORIAL HepG2 Assay for human X-box Binding Protein 1 (XBP1) (AID 2282972; active = hit-call score of the fitted dose curve at least 0.9, where 1 is the maximum; inactive = score below 0.9). The following applies: HepG2 XBP1 cis-element reporter, Attagene multiplex; actives raise or lower the signal. In short, it runs like this: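 HepG2, transient MRTU transfection (cis-promoter driven), 24 h compound exposure. Total RNA → oligo(dT) RT → PCR → 6-FAM labeling → HpaI cut → CE. Bidirectional fit vs DMSO.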
X-box-binding protein 1 (Homo sapiens), sequence (P17861 whole entry, looked up): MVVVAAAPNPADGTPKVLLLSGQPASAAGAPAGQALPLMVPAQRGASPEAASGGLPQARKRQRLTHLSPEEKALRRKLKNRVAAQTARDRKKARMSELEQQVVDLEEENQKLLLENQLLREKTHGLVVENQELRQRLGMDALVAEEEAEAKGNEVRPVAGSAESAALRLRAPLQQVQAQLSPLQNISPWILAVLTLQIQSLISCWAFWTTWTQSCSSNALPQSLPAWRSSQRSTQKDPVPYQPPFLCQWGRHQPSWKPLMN

Experiment [6] in a line: ATG_M_19_TRANS: Attagene TRANS-FACTORIAL HepG2 Assay for M19 Transcription Factor (Internal Marker) (AID 2282974). As to conditions: HepG2 Attagene TRANS-FACTORIAL M19 internal marker reporter. The procedure, abridged: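 HepG2 cells transiently transfected with multiple GAL4-UAS reporter transcription units were exposed to chemicals for 24 h. Reporter mRNA was read by RT-PCR, 6-FAM primer extension, HpaI digestion and capillary electrophoresis; gain of signal fitted relative to DMSO.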

A short description of experiment [7]: ATG_GAL4_TRANS: Attagene TRANS-FACTORIAL HepG2 Assay for GAL4 (Internal Marker) (AID 2282976). As to conditions: HepG2 Attagene TRANS GAL4 internal marker reporter. The procedure, abridged:
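Liver HepG2 line bearing multiplexed GAL4-UAS reporter constructs; 24 h chemical treatment. Transcripts were quantified as fluorescent fragments on capillary electrophoresis after RT-PCR and HpaI cut, with activity fitted upward from DMSO.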

The target of experiment [8] is Estrogen-related receptor gamma (Homo sapiens) (UniProt P62508). Put plainly: ATG_ERRg_TRANS: Attagene TRANS-FACTORIAL HepG2 Assay for human Estrogen-Related Receptor gamma (ERRg) (AID 2282977).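 Note: hits increase reporter signal over DMSO so potencies reflect activators.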 As to conditions: HepG2 Attagene TRANS reporter, ERRg transactivation. The procedure, abridged: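 HepG2 cells transiently transfected with multiplexed GAL4-UAS reporter units and chimeric NR-Gal4 constructs were exposed to test chemicals for 24 h. Reporter mRNA was measured by RT-PCR, 6-FAM primer extension, HpaI digestion and capillary electrophoresis; gain-of-signal versus DMSO.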
Estrogen-related receptor gamma (Homo sapiens), sequence (P62508 whole entry, looked up, the tested form may be a part): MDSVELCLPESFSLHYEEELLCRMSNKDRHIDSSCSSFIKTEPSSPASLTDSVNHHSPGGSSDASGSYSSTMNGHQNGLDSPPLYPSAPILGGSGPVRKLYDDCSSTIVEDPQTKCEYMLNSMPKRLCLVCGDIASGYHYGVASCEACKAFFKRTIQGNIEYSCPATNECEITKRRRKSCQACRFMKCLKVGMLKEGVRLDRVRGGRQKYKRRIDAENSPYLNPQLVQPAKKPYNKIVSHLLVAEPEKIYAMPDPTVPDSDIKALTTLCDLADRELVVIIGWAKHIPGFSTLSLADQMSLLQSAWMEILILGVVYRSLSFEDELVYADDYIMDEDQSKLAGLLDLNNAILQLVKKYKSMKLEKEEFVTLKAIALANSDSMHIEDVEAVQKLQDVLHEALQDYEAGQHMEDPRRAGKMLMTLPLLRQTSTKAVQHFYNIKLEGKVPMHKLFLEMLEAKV

In experiment [9] the target is Glucocorticoid receptor (Homo sapiens) (UniProt P04150). Put plainly: ATG_GR_TRANS: Attagene TRANS-FACTORIAL HepG2 Assay for human Glucocorticoid Receptor (GR) (AID 2282978).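 Note: activators score as hits since higher reporter transcript over DMSO is fitted.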 The following applies: HepG2 Attagene TRANS GR reporter, mRNA transcription. In short, it runs like this:
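HepG2 cells transiently transfected with multiplexed reporter units in which chimeric NR-GAL4 proteins drive GAL4-UAS reporters; 24 h compound exposure. Reporter mRNA measured by RT-PCR, 6-FAM labelling, HpaI digestion and capillary electrophoresis; gain-of-signal fitted versus DMSO.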

The target of experiment [10] is Oxysterols receptor LXR-beta (Homo sapiens) (UniProt P55055). The experiment is described as follows: ATG_LXRb_TRANS: Attagene TRANS-FACTORIAL HepG2 Assay for human Liver X Receptor beta (LXRb) (AID 2282981). The following applies: HepG2 Attagene TRANS GAL4-LXRb reporter, mRNA. The procedure, abridged: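 Gain-of-signal mRNA reporter endpoint, DMSO as negative control. Transiently transfected HepG2 cells carrying the NR-Gal4 chimera and GAL4-UAS reporter units were treated 24 h; transcripts quantified by RT-PCR and capillary electrophoresis fluorescence.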
Oxysterols receptor LXR-beta (Homo sapiens), sequence (P55055 whole entry, looked up, the tested form may be a part): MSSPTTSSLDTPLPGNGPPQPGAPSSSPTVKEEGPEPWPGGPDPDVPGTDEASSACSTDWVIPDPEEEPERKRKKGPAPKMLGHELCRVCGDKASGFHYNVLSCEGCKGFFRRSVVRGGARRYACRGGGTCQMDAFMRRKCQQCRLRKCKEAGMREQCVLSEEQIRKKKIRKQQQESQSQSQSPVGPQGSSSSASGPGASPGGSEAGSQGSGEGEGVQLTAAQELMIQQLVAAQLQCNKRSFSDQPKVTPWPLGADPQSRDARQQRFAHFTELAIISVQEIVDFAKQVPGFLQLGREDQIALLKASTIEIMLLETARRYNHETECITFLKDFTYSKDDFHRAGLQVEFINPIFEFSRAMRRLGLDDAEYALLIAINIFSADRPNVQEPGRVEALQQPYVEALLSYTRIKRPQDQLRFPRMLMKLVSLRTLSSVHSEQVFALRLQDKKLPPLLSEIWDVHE

Experiment [11] is described as follows: ATG_M_32_TRANS: Attagene TRANS-FACTORIAL HepG2 Assay for M32 Transcription Factor (Internal Marker) (AID 2282984).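 Note: transcript level of a background control reporter unit measured by RT-PCR and capillary electrophoresis.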 As to conditions: HepG2 Attagene TRANS M32 internal marker reporter. The procedure, abridged: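 Capillary electrophoresis of 6-FAM-labelled reporter fragments gives the signal; data fitted for gain over DMSO negative control. Source: HepG2 cells bearing transient multiple reporter transcription units, 24 h exposure.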

For experiment [12], the target named is Transcriptional activator Myb (Homo sapiens) (UniProt P10242). Put plainly: ATG_Myb_CIS: Attagene CIS-FACTORIAL HepG2 Assay for human Myeloblastosis (Myb) Proto-Oncogene Transcription Factor (AID 2282986; active = hit-call score of the fitted dose curve at least 0.9, where 1 is the maximum; inactive = score below 0.9). As to conditions: HepG2 Attagene CIS-FACTORIAL Myb reporter transcription; actives raise or lower the signal. In short, it runs like this:
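HepG2 cells were transiently transfected with cis-regulated multiple reporter transcription units reflecting endogenous Myb activity, then exposed to compound for 24 hours. Reporter mRNA was measured by RT-PCR with capillary electrophoresis; bidirectional fitting versus DMSO baseline.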

Experiment [13] deals with Nuclear respiratory factor 1 (Homo sapiens) (UniProt Q16656). Put plainly: ATG_NRF1_CIS: Attagene CIS-FACTORIAL HepG2 Assay for human Nuclear Respiratory Factor 1 (NRF1) Orphan Gene (AID 2282987; active = hit-call score of the fitted dose curve at least 0.9, where 1 is the maximum; inactive = score below 0.9). As to conditions: HepG2 NRF1 cis-element reporter, Attagene multiplex; actives raise or lower the signal. The procedure, abridged: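 HepG2 cells transiently transfected with multiple reporter transcription units under cis-regulatory promoter control, so endogenous transcription-factor activity is read. After 24 h compound exposure, reporter mRNA quantified by RT-PCR, fluorescent labelling, HpaI digestion and capillary electrophoresis; bidirectional fitting versus DMSO.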

In experiment [14] the target is Estrogen receptor (Homo sapiens) (UniProt P03372). The experiment is described as follows: ATG_ERa_TRANS: Attagene TRANS-FACTORIAL HepG2 Assay for human Estrogen Receptor alpha (ERa) (AID 2282970). The following applies: HepG2 Attagene TRANS ERa GAL4 reporter, mRNA. The procedure, abridged:
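Multiplexed cell-based reporter format in HepG2: chimeric ERa-Gal4 protein drives GAL4-UAS reporter transcription. Fluorescent reporter mRNA quantified by capillary electrophoresis 24 hours after dosing; endpoint fitted as signal gain against DMSO.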

The target in experiment [15] is Hepatocyte nuclear factor 4-alpha (Homo sapiens) (UniProt P41235). The experiment is described as follows: ATG_HNF4a_TRANS: Attagene TRANS-FACTORIAL HepG2 Assay for human Hepatocyte Nuclear Factor 4 alpha (HNF4a) (AID 2282982). The following applies: HepG2 HNF4a transactivation reporter, mRNA readout. In short, it runs like this:
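Gain-of-signal mRNA induction, relative to DMSO vehicle, was read after 24 h compound treatment of HepG2 cells bearing transfected GAL4-UAS reporters. Detection used RT-PCR, 6-FAM primer extension and capillary electrophoresis.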

Experiment [16] in a line: ATG_M_06_TRANS: Attagene TRANS-FACTORIAL HepG2 Assay for M06 Transcription Factor (Internal Marker) (AID 2282983). As to conditions: HepG2 Attagene TRANS M06 internal marker reporter. The procedure, abridged:
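Internal-marker background readout from a multiplexed TRANS reporter system in HepG2; 24 h dosing; mRNA induction quantified by RT-PCR plus capillary electrophoresis fluorescence; DMSO as negative control and baseline.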

The target in experiment [17] is Oxysterols receptor LXR-alpha (Homo sapiens) (UniProt Q13133). The experiment is described as follows: ATG_LXRa_TRANS: Attagene TRANS-FACTORIAL HepG2 Assay for human Liver X Receptor alpha (LXRa) (AID 2282980). The following applies: HepG2 Attagene TRANS reporter, LXRa transactivation. In short, it runs like this:
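In this multiplexed TRANS system, compounds act on HepG2 cells carrying GAL4-UAS reporter units and a receptor-GAL4 fusion for 24 h. Induced reporter RNA is amplified, fluorescently labelled and sized by capillary electrophoresis, with DMSO as baseline.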

For experiment [18], the target named is Nuclear receptor subfamily 4 group A member 2 (Homo sapiens) (UniProt P43354). Put plainly: ATG_NURR1_TRANS: Attagene TRANS-FACTORIAL HepG2 Assay for human Nuclear Receptor Related Protein 1 (NURR1) (AID 2282985). The following applies: HepG2 Attagene TRANS reporter, mRNA readout. The procedure, abridged: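 HepG2 / transient MRTU transfection / 24 h compound exposure / RT-PCR + CE fluorescence of reporter mRNA / gain-of-signal vs DMSO.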
Nuclear receptor subfamily 4 group A member 2 (Homo sapiens), sequence (P43354 whole entry, looked up): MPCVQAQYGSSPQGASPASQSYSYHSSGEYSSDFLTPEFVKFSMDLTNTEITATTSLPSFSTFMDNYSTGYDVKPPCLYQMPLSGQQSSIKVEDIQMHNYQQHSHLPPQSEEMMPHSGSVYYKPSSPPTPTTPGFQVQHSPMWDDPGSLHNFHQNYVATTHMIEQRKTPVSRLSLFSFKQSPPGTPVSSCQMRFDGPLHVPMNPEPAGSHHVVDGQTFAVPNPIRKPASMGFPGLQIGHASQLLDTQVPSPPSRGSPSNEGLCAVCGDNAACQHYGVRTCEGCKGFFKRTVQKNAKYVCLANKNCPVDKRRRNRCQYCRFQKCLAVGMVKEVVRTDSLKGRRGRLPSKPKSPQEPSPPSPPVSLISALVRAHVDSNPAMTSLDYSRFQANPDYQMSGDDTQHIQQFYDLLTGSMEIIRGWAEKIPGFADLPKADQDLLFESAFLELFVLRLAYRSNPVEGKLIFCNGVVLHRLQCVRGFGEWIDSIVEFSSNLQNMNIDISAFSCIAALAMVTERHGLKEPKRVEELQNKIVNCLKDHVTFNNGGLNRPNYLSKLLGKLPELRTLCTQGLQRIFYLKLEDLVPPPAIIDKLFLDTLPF

Experiment [19] deals with Bile acid receptor (Homo sapiens) (UniProt Q96RI1). The experiment is described as follows: ATG_FXR_TRANS: Attagene TRANS-FACTORIAL HepG2 Assay for Farnesoid X Receptor (FXR) (AID 2282979).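 Note: hits raise reporter mRNA above DMSO so AC50 marks FXR activation.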 The following applies: HepG2 Attagene TRANS FXR-GAL4 reporter transcription. The procedure, abridged: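 After 24 h chemical treatment of transfected HepG2 cells, GAL4-UAS reporter transcripts driven by an exogenous FXR-GAL4 fusion were measured by RT-PCR and capillary electrophoresis. Increases over DMSO were fitted.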

Hepatocyte nuclear factor 4-alpha (Homo sapiens), sequence (P41235 whole entry, looked up, the tested form may be a part): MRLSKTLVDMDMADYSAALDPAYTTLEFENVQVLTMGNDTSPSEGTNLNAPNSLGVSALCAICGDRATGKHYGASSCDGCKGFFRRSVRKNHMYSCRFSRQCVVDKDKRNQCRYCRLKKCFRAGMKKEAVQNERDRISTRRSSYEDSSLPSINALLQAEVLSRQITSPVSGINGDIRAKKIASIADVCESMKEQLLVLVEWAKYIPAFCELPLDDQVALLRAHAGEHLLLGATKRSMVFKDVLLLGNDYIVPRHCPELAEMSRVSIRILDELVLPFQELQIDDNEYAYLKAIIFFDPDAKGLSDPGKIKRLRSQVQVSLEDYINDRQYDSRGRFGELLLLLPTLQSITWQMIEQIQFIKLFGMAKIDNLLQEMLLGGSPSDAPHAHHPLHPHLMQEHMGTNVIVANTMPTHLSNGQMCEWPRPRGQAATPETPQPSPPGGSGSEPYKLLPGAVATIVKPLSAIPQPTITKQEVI
Estrogen receptor (Homo sapiens), sequence (P03372 whole entry, looked up, the tested form may be a part): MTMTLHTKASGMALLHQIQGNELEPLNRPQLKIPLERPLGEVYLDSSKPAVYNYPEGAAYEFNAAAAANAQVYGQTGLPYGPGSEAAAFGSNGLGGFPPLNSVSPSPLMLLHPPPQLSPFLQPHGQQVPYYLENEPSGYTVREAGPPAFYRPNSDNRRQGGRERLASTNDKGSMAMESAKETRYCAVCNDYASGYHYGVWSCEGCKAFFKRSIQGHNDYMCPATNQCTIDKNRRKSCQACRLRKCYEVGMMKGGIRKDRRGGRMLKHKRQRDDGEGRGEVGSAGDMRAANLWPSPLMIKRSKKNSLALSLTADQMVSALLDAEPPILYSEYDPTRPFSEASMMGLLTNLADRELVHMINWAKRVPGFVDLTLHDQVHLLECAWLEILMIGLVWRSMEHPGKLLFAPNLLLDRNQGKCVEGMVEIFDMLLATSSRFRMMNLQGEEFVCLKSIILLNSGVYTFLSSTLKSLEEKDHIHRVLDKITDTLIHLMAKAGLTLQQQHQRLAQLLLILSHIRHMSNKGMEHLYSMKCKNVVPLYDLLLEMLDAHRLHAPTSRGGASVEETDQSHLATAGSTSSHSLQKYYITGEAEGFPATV
Glucocorticoid receptor (Homo sapiens), sequence (P04150 whole entry, looked up, the tested form may be a part): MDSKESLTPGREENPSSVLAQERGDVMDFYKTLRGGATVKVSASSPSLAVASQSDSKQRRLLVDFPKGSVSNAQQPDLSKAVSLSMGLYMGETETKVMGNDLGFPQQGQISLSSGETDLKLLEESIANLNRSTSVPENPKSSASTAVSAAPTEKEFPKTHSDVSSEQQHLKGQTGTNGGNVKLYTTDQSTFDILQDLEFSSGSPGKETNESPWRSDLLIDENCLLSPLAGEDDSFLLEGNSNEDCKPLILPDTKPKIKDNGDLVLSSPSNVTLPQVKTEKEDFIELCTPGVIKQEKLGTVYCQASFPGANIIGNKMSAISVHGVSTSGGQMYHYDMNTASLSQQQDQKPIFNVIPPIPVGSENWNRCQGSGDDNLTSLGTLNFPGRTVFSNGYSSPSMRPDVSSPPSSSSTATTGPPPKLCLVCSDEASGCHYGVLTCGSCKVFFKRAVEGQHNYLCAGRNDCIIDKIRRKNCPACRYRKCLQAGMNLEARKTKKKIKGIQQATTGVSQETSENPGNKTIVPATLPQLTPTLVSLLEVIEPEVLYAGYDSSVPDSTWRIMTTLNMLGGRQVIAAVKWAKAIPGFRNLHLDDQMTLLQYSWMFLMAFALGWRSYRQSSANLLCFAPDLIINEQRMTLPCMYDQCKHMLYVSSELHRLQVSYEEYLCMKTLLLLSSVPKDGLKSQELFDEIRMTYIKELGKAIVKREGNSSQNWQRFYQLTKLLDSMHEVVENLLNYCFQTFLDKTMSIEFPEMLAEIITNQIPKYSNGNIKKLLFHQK
Transcriptional activator Myb (Homo sapiens), sequence (P10242 whole entry, looked up): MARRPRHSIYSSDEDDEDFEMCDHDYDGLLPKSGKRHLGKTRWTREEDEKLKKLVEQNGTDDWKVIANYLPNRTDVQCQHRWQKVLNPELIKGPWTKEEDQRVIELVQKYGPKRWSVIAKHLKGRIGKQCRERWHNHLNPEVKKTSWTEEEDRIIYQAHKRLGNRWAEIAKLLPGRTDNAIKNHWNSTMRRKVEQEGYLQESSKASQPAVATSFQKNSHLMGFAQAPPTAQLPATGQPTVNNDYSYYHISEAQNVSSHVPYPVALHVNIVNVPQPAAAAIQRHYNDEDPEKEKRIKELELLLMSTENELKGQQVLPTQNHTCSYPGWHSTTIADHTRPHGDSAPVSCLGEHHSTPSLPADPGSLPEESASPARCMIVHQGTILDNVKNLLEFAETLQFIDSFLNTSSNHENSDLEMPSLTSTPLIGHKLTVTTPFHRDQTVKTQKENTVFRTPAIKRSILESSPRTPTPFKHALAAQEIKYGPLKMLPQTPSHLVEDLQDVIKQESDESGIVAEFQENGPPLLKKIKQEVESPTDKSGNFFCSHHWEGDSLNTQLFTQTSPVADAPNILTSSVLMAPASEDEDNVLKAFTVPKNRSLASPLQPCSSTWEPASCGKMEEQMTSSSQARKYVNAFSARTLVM
Steroid hormone receptor ERR1 (Homo sapiens), sequence (P11474 whole entry, looked up, the tested form may be a part): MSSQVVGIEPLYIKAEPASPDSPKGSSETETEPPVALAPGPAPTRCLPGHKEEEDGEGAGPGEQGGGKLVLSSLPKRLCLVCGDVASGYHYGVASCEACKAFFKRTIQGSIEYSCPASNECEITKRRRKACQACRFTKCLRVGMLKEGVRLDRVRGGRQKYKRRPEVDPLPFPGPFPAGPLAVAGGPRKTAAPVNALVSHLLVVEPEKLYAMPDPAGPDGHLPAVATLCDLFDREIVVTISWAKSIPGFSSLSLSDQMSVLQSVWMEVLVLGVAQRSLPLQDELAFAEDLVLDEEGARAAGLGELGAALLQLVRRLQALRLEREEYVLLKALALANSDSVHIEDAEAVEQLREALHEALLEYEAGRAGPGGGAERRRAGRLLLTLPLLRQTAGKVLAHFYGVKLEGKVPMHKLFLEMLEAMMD

On to `O=C1CCCC1`, for which the compound was called inactive in [1], in experiment [2], in experiment [3], in experiment [4], in [5] and in experiment [6]. Besides, the compound was called inactive in experiment [7], in [8], in experiment [9], in [10], in experiment [11] and in experiment [12]. Further, the call in experiment [13] was inactive.
As for `CCC(=O)Oc1ccc(/C(CC)=C(\CC)c2ccc(OC(=O)CC)cc2)cc1`, the outcome in experiment [1], in experiment [2], in experiment [9], in experiment [10], in [15] and in [16] was inactive. For the same compound, the concentration at half-maximal activity (AC50) was 4.32 µM (active) in experiment [3], 0.54 µM (active) in experiment [14] and 26.9 µM (active) in experiment [13].
Take `CC1(C)[C@H]2CC[C@]1(C)C(=O)C2`: the compound was classed as inactive in experiment [1], in experiment [2], in experiment [3], in experiment [4], in [5] and in experiment [8]. The compound was called inactive in experiment [9], in experiment [17], in experiment [16], in experiment [11] and in experiment [13].
Regarding `OC1CCCC1`, the result in [1], in experiment [2], in experiment [3], in [4], in [6] and in experiment [8] was inactive. For the same compound, the call in [10], in experiment [16], in experiment [11], in [18], in [12] and in experiment [13] was inactive.
Turning to `CCCCC(CC)CCC(CC(C)C)OS(=O)(=O)O` (stereo not drawn), the call in experiment [1], in experiment [2], in [3], in experiment [14], in experiment [5] and in experiment [19] was inactive. In addition, the compound was called inactive in [10], in [16], in experiment [11], in [18], in [12] and in experiment [13].
In the case of `Cc1cc(C)c(C(=O)O)c(C)c1`, the outcome in [1], in experiment [2], in experiment [3], in experiment [14], in experiment [7] and in experiment [10] was inactive. Further, the compound was called inactive in [16], in experiment [11], in experiment [12] and in experiment [13].
Turning to `CC(CC=O)c1ccccc1` (stereo not drawn), the compound was classed as inactive in experiment [1], in experiment [2], in experiment [14], in experiment [6], in experiment [7] and in experiment [16]. The compound was called inactive in experiment [18] and in experiment [13]. Besides, the half-maximal activity concentration (AC50) in experiment [3] was 7.03 µM (active).
Consider `OCCCS`, for which the call in experiment [1], in experiment [2], in experiment [3], in [5], in experiment [6] and in experiment [7] was inactive. The compound was classed as inactive in [9], in experiment [15], in [11], in experiment [18], in experiment [12] and in experiment [13].
Take `CNC(=S)NN`: the result in experiment [1], in experiment [2], in [3], in experiment [14], in experiment [6] and in experiment [8] was inactive. Also, the outcome in experiment [17], in [10], in experiment [11] and in [12] was inactive.
Consider `C1CN(SSN2CCOCC2)CCO1`, for which the compound was called inactive in experiment [1], in experiment [2], in experiment [3], in experiment [4], in experiment [5] and in experiment [6]. Further, the compound was called inactive in experiment [8], in experiment [17], in experiment [15], in experiment [11] and in experiment [13].
As to `CCCOCCOCCOCCO`, the compound was classed as inactive in [1], in experiment [2], in [3], in experiment [4], in experiment [5] and in experiment [6]. The call in [8], in [17] and in [10] was inactive.
